Compounds with a hit are over-represented: about 1.6% of the library has one in this group of screens.
eIF4E-4G inh = eIF4E/eIF4G interaction inhibition in translation initiation; P63073+Q04637; TR-FRET eIF4E-eIF4GI(517-606) binding, 2 h; inhibition, % at 21.7 µM; 220,000 tested, 0.37% active; AID 782;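 active = inhibition above about 30%, limit read from the data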;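 also: 0% = full FRET control wells and 100% = background wells lacking eIF4GI fragment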
Target sequence (P63073 whole entry, looked up, the tested form may be a part): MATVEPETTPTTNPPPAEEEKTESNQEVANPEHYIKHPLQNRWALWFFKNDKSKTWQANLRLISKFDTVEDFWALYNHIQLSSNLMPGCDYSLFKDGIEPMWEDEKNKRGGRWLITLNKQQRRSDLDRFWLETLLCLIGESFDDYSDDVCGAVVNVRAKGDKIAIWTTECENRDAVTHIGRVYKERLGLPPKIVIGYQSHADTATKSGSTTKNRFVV
Target sequence (Q04637 whole entry, looked up, the tested form may be a part): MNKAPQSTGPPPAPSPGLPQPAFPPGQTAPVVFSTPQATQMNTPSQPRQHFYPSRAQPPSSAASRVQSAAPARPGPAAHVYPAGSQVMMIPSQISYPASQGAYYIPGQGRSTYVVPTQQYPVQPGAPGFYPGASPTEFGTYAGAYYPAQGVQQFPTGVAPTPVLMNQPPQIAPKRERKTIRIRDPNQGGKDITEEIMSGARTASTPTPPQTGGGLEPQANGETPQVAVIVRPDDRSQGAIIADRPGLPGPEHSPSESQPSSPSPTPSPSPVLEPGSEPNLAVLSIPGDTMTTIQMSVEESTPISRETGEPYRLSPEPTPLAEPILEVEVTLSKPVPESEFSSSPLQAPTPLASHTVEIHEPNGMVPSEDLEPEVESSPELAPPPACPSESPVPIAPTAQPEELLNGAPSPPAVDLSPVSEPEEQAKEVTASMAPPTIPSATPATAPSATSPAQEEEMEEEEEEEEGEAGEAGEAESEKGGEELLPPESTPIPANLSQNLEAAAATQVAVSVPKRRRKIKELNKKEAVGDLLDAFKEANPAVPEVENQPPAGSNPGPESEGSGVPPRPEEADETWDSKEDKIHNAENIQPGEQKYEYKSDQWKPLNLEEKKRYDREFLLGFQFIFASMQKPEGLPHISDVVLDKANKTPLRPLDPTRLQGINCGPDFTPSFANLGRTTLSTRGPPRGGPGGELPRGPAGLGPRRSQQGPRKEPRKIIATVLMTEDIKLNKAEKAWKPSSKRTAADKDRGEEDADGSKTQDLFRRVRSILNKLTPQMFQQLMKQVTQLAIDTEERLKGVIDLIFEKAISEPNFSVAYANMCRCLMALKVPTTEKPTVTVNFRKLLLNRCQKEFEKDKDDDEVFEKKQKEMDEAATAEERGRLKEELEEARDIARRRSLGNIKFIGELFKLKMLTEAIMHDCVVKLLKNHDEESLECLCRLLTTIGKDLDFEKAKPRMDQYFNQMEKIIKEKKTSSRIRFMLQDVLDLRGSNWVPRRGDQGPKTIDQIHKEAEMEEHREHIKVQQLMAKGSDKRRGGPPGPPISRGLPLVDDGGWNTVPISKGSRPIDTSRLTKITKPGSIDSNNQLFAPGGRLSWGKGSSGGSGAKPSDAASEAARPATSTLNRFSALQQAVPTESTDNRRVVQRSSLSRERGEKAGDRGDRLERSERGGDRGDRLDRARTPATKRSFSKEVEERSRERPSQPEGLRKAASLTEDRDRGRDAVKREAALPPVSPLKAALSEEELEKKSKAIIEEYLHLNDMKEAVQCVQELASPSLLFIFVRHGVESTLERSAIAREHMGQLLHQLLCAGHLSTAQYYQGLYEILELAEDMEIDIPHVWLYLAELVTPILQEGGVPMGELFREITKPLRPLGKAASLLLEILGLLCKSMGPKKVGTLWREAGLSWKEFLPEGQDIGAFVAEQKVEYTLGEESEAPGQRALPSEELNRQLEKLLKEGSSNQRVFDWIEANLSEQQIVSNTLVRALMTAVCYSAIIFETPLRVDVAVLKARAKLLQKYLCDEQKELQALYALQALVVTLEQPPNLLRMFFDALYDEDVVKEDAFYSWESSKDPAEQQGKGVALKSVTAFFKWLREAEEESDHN
PERK inhibitor = blocks human PERK kinase; CHO PERK-DD fusion, SEAP luminescence translation reporter; inhibition, % at 5.6 µM; 220,000 tested, 0.17% active; AID 1416;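 active = inhibition above the mean inhibition of all tested compounds plus 3 SD, set separately per screening campaign, cut at about 2.9% in these data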;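 also: PERK kinase domain activated by AP20187 dimerizer at 100 nM; 0% = DMSO with dimerizer and 100% = rapamycin at 8.4 µM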
eIF4H inh = inhibitors of RNA binding by human eIF4H. eIF4H fluorescence polarization binding assay. 290,000 tested, 0.94% active. Q15056. AID 2012. inhibition, % at 35 µM;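 also: calls also rest on retests at 20 µM and on dose response follow-up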
PABP polyA inh = blocks human PABP binding to poly(A) RNA; inhibition, % at 35 µM; 290,000 tested, 1% active; fluorescence polarization;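 also: calls also rest on retests at 20 µM and on dose response follow-up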
PABP1 MLLE inh = blocks PAM2 peptide binding to the PABP1 MLLE domain; GST-MLLE / FITC-PAM2 fluorescence polarization; inhibition, % at 20 µM; 360,000 tested, 0.36% active; AID 588489; in the data active = inhibition above about 35%, passing the limit was not always enough;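 also: plate controls were DMSO wells with GST-MLLE for no effect and wells lacking GST-MLLE protein for full effect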
The depositor's hits bear a star; [ ] = another dose, or the depositor's remark. Unless noted, no rule for the calls is given here.

Screening CSCCOC(=O)c1[nH]c2c(c1C)C(=O)CC(c1ccco1)C2 (stereo not drawn) returned eIF4E-4G inh 5.7, PERK inhibitor 0.6, eIF4H inh 90.2, PABP polyA inh -1.9 and PABP1 MLLE inh -7.7.
For Cc1nc2cccc(C(=O)Oc3ccc([N+](=O)[O-])cc3)c2o1 the results were eIF4E-4G inh 3.4, PERK inhibitor 0.4, eIF4H inh 1.0, PABP polyA inh 3.5 and PABP1 MLLE inh -20.1.
C=C(C)CN(CC)c1nc(N)c(C#N)c(CC#N)c1C#N was read as eIF4E-4G inh 2.1, PERK inhibitor 0.3, eIF4H inh 84.1*, PABP polyA inh 76.0* and PABP1 MLLE inh 5.2.
CCSc1nnc(NC(=O)c2cc(-c3ccccc3O)n[nH]2)s1 was read as eIF4E-4G inh -3.1, PERK inhibitor 3.8*, eIF4H inh 7.4, PABP polyA inh -1.2 and PABP1 MLLE inh -6.7.
S=c1[nH]nc(-c2cccnc2)n1/N=C/C=C/c1ccco1 was read as eIF4E-4G inh -0.6, PERK inhibitor 0.4, eIF4H inh 96.5*, PABP polyA inh 72.5 and PABP1 MLLE inh -14.8.
`Cc1cc(C)c2c(=O)c(C#N)coc2c1` gave eIF4E-4G inh 2.3, PERK inhibitor 1.6, eIF4H inh -8.2, PABP polyA inh -10.0 and PABP1 MLLE inh 38.7*.
NS(=O)(=O)c1ccc(NC(=S)NCc2ccc(Cl)cc2)cc1 was read as eIF4E-4G inh 35.1*, PERK inhibitor 1.8, eIF4H inh -7.3, PABP polyA inh 3.7 and PABP1 MLLE inh 17.3.
c1ccc(CN2CCN(C3=Nc4cccc5cccc3c45)CC2)cc1 was read as eIF4E-4G inh -2.7, PERK inhibitor -0.5, eIF4H inh 94.0*, PABP polyA inh 70.7 and PABP1 MLLE inh -21.6.
`CC(C(=O)c1ccc(Br)cc1)[n+]1cccc2ccccc21` (stereo not drawn) gave eIF4H inh 90.4, PABP polyA inh 31.3* and PABP1 MLLE inh -27.7.
For CCOC(=O)CC(=O)CSc1nc(-c2cccnc2)cc(C)c1C#N the results were eIF4E-4G inh 2.9, PERK inhibitor 0.6, eIF4H inh inconclusive, PABP polyA inh inconclusive and PABP1 MLLE inh 5.9.
Screening CC1CCCCC1NC(=O)CN1C(=O)c2cccc(N)c2C1=O (stereo not drawn) returned eIF4E-4G inh 2.0, PERK inhibitor 0.9, eIF4H inh 105.7*, PABP polyA inh active and PABP1 MLLE inh 49.8*.
Screening N#CC1=C(N)NC(=S)C(C(N)=O)C1c1ccccc1F (stereo not drawn) returned eIF4E-4G inh 2.1, PERK inhibitor -0.6, eIF4H inh -0.5, PABP polyA inh 7.5 and PABP1 MLLE inh 46.3*.
`COCCn1c(SCC(=O)N2CCCc3ccccc32)nnc1-c1ccco1` gave eIF4E-4G inh -1.2, PERK inhibitor -0.9, eIF4H inh -5.8, PABP polyA inh -1.1 and PABP1 MLLE inh -2.4.
CCOC(=O)CNc1c(-c2ccccc2)nc2ccc(Cl)cn12 was read as eIF4E-4G inh -6.3, PERK inhibitor 0.1, eIF4H inh -10.3, PABP polyA inh -15.0 and PABP1 MLLE inh -4.7.
CCOC(=O)C(=Cc1ccc(Br)cc1)C(=O)OCC was read as eIF4E-4G inh 3.8, PERK inhibitor -1.3, eIF4H inh 0.3, PABP polyA inh 10.1 and PABP1 MLLE inh 5.3.
For CC1CCN(c2nc3ccc(C(=O)O)cc3s2)CC1 the results were eIF4E-4G inh 1.3, PERK inhibitor 0.5, eIF4H inh -5.9, PABP polyA inh 3.6 and PABP1 MLLE inh -3.5.
Cc1ccc(S(=O)(=O)N(C)C)cc1-n1c(SCC(=O)N(C)C)nc2ccccc2c1=O was read as eIF4E-4G inh -3.2, PERK inhibitor -0.6, eIF4H inh 52.1*, PABP polyA inh 4.2* and PABP1 MLLE inh -13.2.
Cc1cccc(C(=O)Nc2cc(OCc3cccc(F)c3)c(Cl)cc2Cl)c1 was read as eIF4E-4G inh -6.5, PERK inhibitor 1.4, eIF4H inh -5.3, PABP polyA inh 4.0 and PABP1 MLLE inh -3.1.
COc1ccc(NC(C)C(=O)Nc2ccc(C#N)cc2)cc1Cl (stereo not drawn) was read as eIF4E-4G inh 31.5*, PERK inhibitor 0.3, eIF4H inh 2.3, PABP polyA inh 1.0 and PABP1 MLLE inh -14.0.
`CC(O)c1nc2ccccc2n1Cc1ccccc1` (stereo not drawn) gave eIF4H inh -16.6, PABP polyA inh -7.9 and PABP1 MLLE inh -5.1.
Cc1ccccc1OCC(O)CNC1CCCC1 (stereo not drawn) was read as eIF4H inh 5.5, PABP polyA inh 9.0 and PABP1 MLLE inh 3.2.
`CCOC(=O)c1ccc(S(=O)(=O)N2CCC(N3CCCCCC3)CC2)cc1` gave PABP1 MLLE inh 3.3.
`O=C(NCCc1ccccc1)C1CCCN1C(=O)NCc1ccccc1` (stereo not drawn) gave eIF4E-4G inh -3.1, PERK inhibitor -0.4, eIF4H inh -9.4, PABP polyA inh -11.0 and PABP1 MLLE inh -2.1.
For CCOc1ccc(-c2csc(NNC3=NCCCCC3)n2)cc1 the results were eIF4E-4G inh 1.1, PERK inhibitor 0.0, eIF4H inh 15.0, PABP polyA inh 16.6 and PABP1 MLLE inh 37.1*.
For O=S(=O)(O)c1ccc(O)c2cc(Nc3ccccc3)ccc12 the results were PABP1 MLLE inh 44.6*.
Screening COC(=O)c1sc(NC(=O)c2ccco2)nc1C returned eIF4E-4G inh 2.9, PERK inhibitor 1.3, eIF4H inh -1.1, PABP polyA inh 6.1 and PABP1 MLLE inh -1.4.
Clc1ccc(CSc2nnc(-c3ccc4c(c3)OCO4)o2)cc1 was read as eIF4E-4G inh -9.7, PERK inhibitor -0.5, eIF4H inh -4.5, PABP polyA inh 5.6 and PABP1 MLLE inh -5.1.
`Cn1ncc2nc[nH]c(=O)c21` gave eIF4E-4G inh -9.6, PERK inhibitor 0.9, eIF4H inh inconclusive, PABP polyA inh 1.2* and PABP1 MLLE inh 0.2.
`COC(=O)/C=c1/s/c(=C(\C#N)C(=O)NCc2ccco2)n(-c2ccc(C)cc2)c1=O` gave eIF4E-4G inh 0.1, PERK inhibitor 0.8, eIF4H inh 101.4*, PABP polyA inh 90.4* and PABP1 MLLE inh -104.7.
Screening Cc1cc(C(=O)COC(=O)c2ccco2)c(C)n1Cc1ccco1 returned eIF4E-4G inh 4.8, PERK inhibitor 1.9, eIF4H inh 26.5, PABP polyA inh 6.5 and PABP1 MLLE inh 6.4.
`COc1cc(/C=C2\SC(=S)N(c3cccnc3)C2=O)ccc1O` gave eIF4E-4G inh -5.9, PERK inhibitor 0.3, eIF4H inh 71.4*, PABP polyA inh -8.6 and PABP1 MLLE inh -36.0.
For Cc1cc(C(=O)NCc2ccc(C(=O)O)o2)c(C)o1 the results were eIF4E-4G inh 3.0, PERK inhibitor 1.2, eIF4H inh 74.5, PABP polyA inh 29.1* and PABP1 MLLE inh 6.0.
For CCN1/C(=C/c2ccc3ccccc3[n+]2CC)C=Cc2ccccc21 the results were eIF4E-4G inh 45.6*[fluorescence artefact?], PERK inhibitor -1.8, eIF4H inh -23.5, PABP polyA inh -59.5 and PABP1 MLLE inh -88.8.
`O=C(/C=C/c1cccc([N+](=O)[O-])c1)NC(=S)Nc1ccc(CN2CCOCC2)cc1` gave eIF4E-4G inh -2.5, PERK inhibitor 0.8, eIF4H inh -6.8, PABP polyA inh 4.0 and PABP1 MLLE inh 40.0*.

Compound activity: PubChem, several laboratories
